High-throughput results deposited in PubChem by National Center for Advancing Translational Sciences (NCATS).
ERG Ets-DNA blk = blocks human ERG Ets domain binding to DNA; 370,000 compounds, 0.028% hits; P11308; AID 624246; fluorescence polarization, His-ERG Ets domain / labelled DNA; Potency, µM (doses to about 76.9 µM), for inactives: at the top dose FP activity, negative = inhibition, actives largely listed as inhibitors; active = well fitted inhibition curve with a large enough effect in the polarisation, with a control signal flat; inconclusive = small, poorly fitted or top-dose-only effect, or effect the other way, or a change in a side signal; inactive = no such curve, though single readings can be large or run the other way; the % refers to the polarisation;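 also: polarization taken with two DNA probes labelled with fluorescein and Texas red; % of control where 0% means no effect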
Target sequence (P11308 whole entry, looked up, the tested form may be a part): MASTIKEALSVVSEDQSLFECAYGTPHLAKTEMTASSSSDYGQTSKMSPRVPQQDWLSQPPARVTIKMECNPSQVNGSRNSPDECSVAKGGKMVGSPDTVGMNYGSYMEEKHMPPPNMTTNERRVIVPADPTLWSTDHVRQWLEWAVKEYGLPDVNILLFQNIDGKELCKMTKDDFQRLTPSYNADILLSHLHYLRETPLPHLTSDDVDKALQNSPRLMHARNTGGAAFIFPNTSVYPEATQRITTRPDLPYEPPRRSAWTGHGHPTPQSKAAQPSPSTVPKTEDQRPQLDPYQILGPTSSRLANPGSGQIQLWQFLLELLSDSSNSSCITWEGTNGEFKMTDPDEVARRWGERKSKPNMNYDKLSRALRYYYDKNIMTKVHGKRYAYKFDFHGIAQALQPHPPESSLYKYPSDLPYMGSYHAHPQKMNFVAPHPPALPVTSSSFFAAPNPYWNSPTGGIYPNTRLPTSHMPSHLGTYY
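His-tagged ERG Ets domain (1 uM in the protein solution; 300mM KCl, 50mM Tris-HCl, 1mM EDTA, 1mM DTT, pH 7.5) received compound, then a probe mix of 5 nM fluorescein-DNA and 100nM Texas-615-DNA. Fluorescence polarization was read for both dyes.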
TDP43 rescue = rescues yeast growth from TDP-43 toxicity; TDP-43 expressing yeast growth rescue, BacTiter-Glo, 24 h; Potency, µM (titrated, usually from 46.1 µM), inactives show top-dose growth rescue (activation), most hits filed as activators; 410,000 compounds, 1.8% hits; AID 652104; also: % of control where 0% means no effect; nearly all actives have a fitted effect of over 50% in size
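Luminescence from BacTiter-Glo reports growth of TDP-43-expressing yeast after 24 hr at 30 deg C with compound. Cells were raffinose-pregrown to mid-log, then seeded in galactose medium at OD600=0.02.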
Abeta yeast res = restores growth of yeast expressing A-beta42 peptide | yeast expressing A-beta42, growth rescue, OD600, 48 h; response scale: 0% DMSO, 100% iron-clioquinol control | Potency, µM (doses to about 46.1 µM), usual class: activators | 410,000 compounds, 0.063% hits | AID 1347071; also: nearly all actives have a fitted effect of over 55% in size
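Growth rescue measured by 600 nm absorbance after 48 h yeast culture at 30 C with compound. Values normalized between DMSO and an equimolar ferric chloride plus clioquinol control.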
aSyn rescue = rescues yeast growth from alpha-synuclein toxicity; Yeast expressing alpha-synuclein, growth rescue, BacTiter-Glo, 24 h; Potency, µM (doses to about 46.1 µM), for the others: at the highest dose growth rescue (activation), hits mostly activators; 370,000 compounds, 0.14% hits; also: % of control where 0% means no effect; nearly all actives have a fitted effect of over 65% in size
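Screening used galactose-induced yeast with toxic alpha-synuclein levels, exposed to compound for 24 hr at 30 deg C. Cell growth, read with BacTiter-Glo luminescence, gave the measured signal.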
Mito fusion yeast = blocks mitochondrial division or promotes mitochondrial fusion | S. cerevisiae fusion-defective mutant growth rescue, CellTiterGlo 48 h | Potency, µM (doses to about 46.1 µM), inactives show at the highest dose growth rescue (activation), usual class: activators | 320,000 compounds, 0.23% hits | AID 485298; also: % of control where 0% means no effect; nearly all actives have a fitted effect of over 45% in size
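Yeast fusion mutant, YPEG (non-fermentable carbon), compound, 48 h at 37C non-permissive; CellTiterGlo added, 10 min RT, luminescence read. Rescued growth = division inhibition.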
FUS yeast rescue = rescues growth of FUS-expressing yeast; S. cerevisiae FUS-expressing, growth rescue, OD600, 24 h; Potency, µM (series often up to 76.6 µM), hits mostly activators; 390,000 compounds, 0.24% hits;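 also: plate controls were DMSO vehicle for no effect and reference control for full effect; nearly all actives have a fitted effect of over 55% in size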
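FUS-expressing yeast, raffinose-pregrown, induced in 2% galactose minimal medium at OD 0.005; compounds in a dilution series, 24hr at 30C. Growth restoration read as absorbance at 600 nm. CP55940 positive control, DMSO negative.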
Active calls of the source: *; i = inactive; ? = inconclusive; . = no result shown; [ ] = dose if it differs, or a comment. Only some compounds are listed: those with a hit (about 2.2% of all), similar ones and a draw of the others. Unless noted, calls follow the shape of the dose curve; as a rule, active = well fitted curve in the direction sought with a large enough effect; inconclusive = small, poorly fitted or top-dose-only effect, or another doubt; inactive = no such curve, though single readings can be large; an effect the other way counts as inactive or inconclusive. Potency is read from the fitted curve at half-maximal effect.

SMILES | ERG Ets-DNA blk | TDP43 rescue | Abeta yeast res | aSyn rescue | Mito fusion yeast | FUS yeast rescue
Cc1ccc(Cc2c(-c3cccc(Cl)c3)nc3ccc(C)cn23)cc1 | . | 28.2µM* | i | 6.1% | . | i
COc1ccccc1/C=N/NC(=O)c1cccc(OC(F)(F)C(F)F)c1 | . | -0.6% | i | -14.6% | 0.4% | .
CCS(=O)(=O)CCSc1nc2ccccc2o1 | -1.2% | -19.9% | i | -13.2% | 2.6% | i
CN(Cc1ccccc1)c1ccc(C(=O)O)cc1[N+](=O)[O-] | -12.3% | 15.8µM* | i | 0.2% | 12.4% | i
Cc1ccc(C)c(C(=O)O/N=C(\N)c2ccc(Br)cc2)c1 | -6.2% | ? | i | -25.9% | 7.4% | i
CCc1cccc(NC(=O)CN(C)S(=O)(=O)c2ccc3c(c2)n(C)c(=O)c(=O)n3C)c1 | 0.1% | 29.4% | i | . | . | i
Cc1nc2ccc(NC(=O)COc3ccccc3)cc2s1 | 4.3% | ? | i | -68.2% | -33.8% | i
COc1cc(S(=O)(=O)NCc2ccc3c(c2)OCO3)ccc1Cl | . | 12.6µM* | i | -9.9% | 3.8% | i
CC1(C(=O)NS(=O)(=O)Cc2ccccc2)CCN1C(=O)c1ccc(C2CCCCC2)cc1 (centres undefined) | . | 20µM* | i | -46.5% | . | i
Cc1ccc(N(C)C(=O)Cn2nc(Cc3ccncc3)c3ccccc3c2=O)cc1C | 0.2% | 3.8% | i | . | . | i
CC(=O)c1cccc(NC(=O)c2c(N3CCCC3=O)c3cc(F)ccc3n2C)c1 | -0.4% | ? | i | -0.5% | . | i
O=C1c2ccccc2NC(c2c(Cl)cccc2Cl)N1Cc1ccccc1 (centres undefined) | 10.1% | 25.1µM* | i | -9.7% | 10.9% | i
Cn1nc(C(=O)Nc2ccccc2N2CCOCC2)ccc1=O | 10.6% | -3.2% | i | -11.2% | 3.7% | .
Cc1ccc(-c2c(C(=O)N3CCN(c4cccc(C)c4)C(C)C3)oc(=O)c3ccccc23)cc1 (centres undefined) | -7.7% | 14.1µM* | i | . | . | i
O=C(Nc1cccc([N+](=O)[O-])c1)N1CCCc2ccccc21 | -8.8% | 11.2µM* | i | -5.3% | -0.1% | i
COc1ccc(Nc2nc(-c3cccs3)cs2)c(OC)c1 | -14.4% | 12.6µM* | i | . | 2.8% | i
COc1ccc(-c2cc(C(=O)Nc3c(C)nn(Cc4ccccc4C)c3C)no2)cc1 | 0.6% | 4.0% | i | . | . | i
Cc1ccc(Cc2c(-c3cccc(Cl)c3)nc3ccc(Br)cn23)cc1 | . | ? | i | -20.3% | . | ?
Cc1cccc(C)c1NC(=O)c1ccc(-c2ccc(Cl)cc2Cl)o1 | -0.8% | 21.3% | i | 0.1% | ? | i
O=C1CC(c2cc(F)ccc2F)c2cc3c(cc2N1)CCC3 (centres undefined) | 10.8% | -23.5% | i | ? | 7.08µM* | i
NNC(=O)c1cc2cc(Oc3ccccc3)ccc2[nH]1 | 12.3% | 10µM* | i | 0.8% | 7.2% | i
CCCc1cc(N2CCN(c3ccccc3)CC2)n2cnnc2n1 | 1.0% | 20µM* | i | . | . | i
CCCCc1ccc(NC(=O)CC(C)C)cc1 | -1.3% | 11.2µM* | i | -0.3% | 7.0% | i
O=C1C(Cc2ccccc2)Nc2ncnc(N3CCc4ccccc4C3)c2N1Cc1ccc(Cl)cc1 (centres undefined) | 1.7% | 6.4% | i | 15.2% | 10µM* | ?
COc1ccc(CCNC(=O)CSc2ccc3nnc(CCNC(=O)c4ccc(C)cc4)n3n2)cc1OC | 2.7% | 2.3% | i | -0.3% | . | i
SMILES | ERG Ets-DNA blk | TDP43 rescue | Abeta yeast res | aSyn rescue | Mito fusion yeast | FUS yeast rescue
COC(=O)CSc1nc2ccc(NC(C)=O)cc2s1 | -13.3% | -16.1% | i | -5.5% | 2.6% | i
CCOc1cc(N(CC)CC)ccc1/C=C(/C#N)c1nc2ccccc2[nH]1 | 14.2% | 7.08µM* | i | -22.1% | 16.4% | ?
CN(Cc1ccccc1)C(=O)c1ccc2c(c1)N(Cc1ccccc1F)C(=O)c1ccccc1S2(=O)=O | 0.8% | 0.5% | i | . | . | 31.6µM*
Cc1ccc(-c2cc(C(=O)NN=Cc3ccc(N(C)C)cc3)[nH]n2)cc1C | . | . | . | . | . | i
COc1ccc(CNC(=O)COCc2cc(-c3ccc4c(c3)OCO4)on2)cc1 | -0.9% | 23.9% | i | . | . | i
COc1ccc(OCC(=O)N2CCN(c3nnc(-c4ccc(C)cc4)c4ccccc34)CC2)cc1 | 4.0% | 22.4µM* | i | 3.0% | 18.1% | i
Cc1cccc(Nc2ncnc3c2cnn3Cc2ccccc2)c1 | -2.2% | 15.8µM* | i | 1.0% | 3.8% | i
CCCNC(=O)C(=O)NCC(c1ccc2c(c1)OCO2)N1CCOCC1 (centres undefined) | -0.9% | 6.4% | i | . | 7.5% | i
CCCCc1ccc(S(=O)(=O)NC(=O)C2(C)CCN2C(=O)C/C=C/c2ccccc2)cc1 (centres undefined) | . | 7.6% | i | -38.1% | . | i
COC(=O)N1C(=O)[C@](c2ccccc2)(C2CCCC2)N1C(=O)OC | -6.9% | 14.1µM* | i | 2.3% | -0.5% | i
O=C(O)Cc1ccc(C(=O)c2ccccc2)s1 | 3.9% | -17.2% | i | 4.5% | -1.5% | i
O=C1COc2ccccc2N1Cc1ccccc1Cl | -3.5% | 22.4µM* | i | 15.0% | 17.9% | i
O=S1(=O)c2ccc(N3CCN(Cc4ccccc4F)CC3)cc2Oc2ccccc2CN1Cc1cn(Cc2ccc(F)cc2)nn1 | . | . | . | . | . | i
O=C(CCc1nc2ccccc2c(=O)[nH]1)Nc1nnc(SCc2ccccc2F)s1 | . | 18.7% | i | 11.9% | -2.2% | .
COc1ccc(/C=C/C(=O)N2CCC(c3nc4ccccc4o3)CC2)cc1OC | 6.4% | 15.8µM* | i | . | . | ?
CC(=O)c1cccc(NC(=O)c2ccc([N+](=O)[O-])o2)c1 | -1.2% | ? | i | -27.0% | . | i
CCCCOc1cccc(C2c3c(-c4cc(C)ccc4O)n[nH]c3C(=O)N2CCOC)c1 (centres undefined) | 9.1% | ? | ? | . | . | i
COc1cccc(CNc2nccn(-c3cc(C)cc(C)c3)c2=O)c1 | 3.5% | 17.8µM* | i | . | . | i
CCn1c(COc2cccc3ccccc23)nnc1SCC(=O)OC1CCCCC1 | . | 29.5% | i | 0.2% | 18.7% | i
